According to paper PMC10726135, “HNF4α isoforms regulate the circadian balance between carbohydrate and lipid metabolism in the liver”:
Over roughly 18,000 sequences, “log2 normalized intensity” has its median near 0.36; the highest 2% begin near 7.3. The full list was thinned out, with the highest values kept by preference.

These sequences were tested against T1, HNF4alpha8 (COS-7 nuclear extract) (Homo sapiens, UniProt P41235-5 1-452) (assay: protein-binding microarray; COS-7 nuclear extract on double-stranded Agilent 4x180k PBM; binding buffer, salt, pH and temperature not given in the material; high values mean tight binding). Details: chain copies: 2; label: 3' end of strand 1 on the slide; dsDNA, one strand shown.
T1 sequence: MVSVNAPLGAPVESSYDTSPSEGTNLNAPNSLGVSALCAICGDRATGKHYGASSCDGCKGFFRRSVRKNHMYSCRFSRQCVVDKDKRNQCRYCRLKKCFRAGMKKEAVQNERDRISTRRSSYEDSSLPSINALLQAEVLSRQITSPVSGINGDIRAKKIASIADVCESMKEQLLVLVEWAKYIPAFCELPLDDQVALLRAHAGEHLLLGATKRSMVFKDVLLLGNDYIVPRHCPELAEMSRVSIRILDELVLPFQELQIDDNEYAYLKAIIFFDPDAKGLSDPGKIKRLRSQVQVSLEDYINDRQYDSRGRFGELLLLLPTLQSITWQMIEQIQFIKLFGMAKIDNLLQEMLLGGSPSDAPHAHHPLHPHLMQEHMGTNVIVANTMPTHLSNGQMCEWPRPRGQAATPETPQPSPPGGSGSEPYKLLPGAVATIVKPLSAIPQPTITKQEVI
Procedure, shortened: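 Nuclear extracts came from COS-7 cells transiently transfected by CaPO4 with a human HNF4α isoform expression vector. They were applied to a custom Agilent SurePrint G3 4x180k array of ~60-nt oligonucleotides, made double-stranded, with ~44,000 test sequences spotted in quadruplicate. Bound HNF4α was imaged at 2-µm resolution on an Agilent G2565CA scanner. Binding signal was taken as background-corrected, normalized gProcessedSignal from Agilent software.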

Sequence	binding signal
ATCTAGGTGAGGGATGAGGACTTTGATCAGGCCTAGGGAGATTAGAGTATCGGTCGA	6.79 log2 normalized intensity
AGGCAAAGGTGTCAGGACCTTTCTTTATGGGCCTAGGGAGATTAGAGTATCGGTCGA	0.451 log2 normalized intensity
ATACAGAATCAATGCCTGATTCCAAAGTCCGCCTAGGGAGATTAGAGTATCGGTCGA	6.36 log2 normalized intensity
CCTGGTCAAAGTCAACTCCTCCAAGCCACCGCCTAGGGAGATTAGAGTATCGGTCGA	0.614 log2 normalized intensity
GAGGCCAGTTTGACCTTTGCATTCTTACCCGCCTAGGGAGATTAGAGTATCGGTCGA	7.03 log2 normalized intensity
AAGGGTCAAGGGTCATTTGTTTTTACAGACGCCTAGGGAGATTAGAGTATCGGTCGA	6.77 log2 normalized intensity
GAACTGAAAGAGACCTTTGACATCACCTAAGCCTAGGGAGATTAGAGTATCGGTCGA	2.77 log2 normalized intensity
GGCCAGATAAAGCAGGTTGTACCTTGACCCGCCTAGGGAGATTAGAGTATCGGTCGA	9.73 log2 normalized intensity
ACAGGTGCTCTTTATCAGCACCAAGAACAAGCCTAGGGAGATTAGAGTATCGGTCGA	-0.837 log2 normalized intensity
TTGACCTTCTCTGTTAACCCTTTGCAGCCCGCCTAGGGAGATTAGAGTATCGGTCGA	2.91 log2 normalized intensity
CAATCCCATGACCTTTGTACTAATGATTTGGCCTAGGGAGATTAGAGTATCGGTCGA	6.73 log2 normalized intensity
AGCCCTTATATCCACATGGGTCCAAAGTTCGCCTAGGGAGATTAGAGTATCGGTCGA	9.47 log2 normalized intensity
GGGCAGCAAACCTACCTGAACTTTGCCCCAGCCTAGGGAGATTAGAGTATCGGTCGA	8.83 log2 normalized intensity
CATCATAAACCCGATCCTTACTATTAGGTCGCCTAGGGAGATTAGAGTATCGGTCGA	1 log2 normalized intensity
CCTGTTTGACCTTCGAACCCTTGCCATTTAGCCTAGGGAGATTAGAGTATCGGTCGA	7.81 log2 normalized intensity
TTAGCTATTTGACCTTCGGCCTCAATTATAGCCTAGGGAGATTAGAGTATCGGTCGA	7.29 log2 normalized intensity
GAAGGAGAGAGAGGGAGAGTGGCCTTTGGAGCCTAGGGAGATTAGAGTATCGGTCGA	4.12 log2 normalized intensity
GTCTTATCTACCTGGCTTGTTTGCAAAGCAGCCTAGGGAGATTAGAGTATCGGTCGA	0.749 log2 normalized intensity
TCCTTTTATCTTACATGCCTTATCTGGTTCGCCTAGGGAGATTAGAGTATCGGTCGA	1.64 log2 normalized intensity

Sequence	binding signal
CAACCCATCCAACTCCTTGAGAAGTACAACGCCTAGGGAGATTAGAGTATCGGTCGA	-0.809 log2 normalized intensity
GGAAAGAACAGGTCAAAGGTCAGTTTCTTTGCCTAGGGAGATTAGAGTATCGGTCGA	7.69 log2 normalized intensity
ACTTCGCTGGAGGTGTTAAAGTGCCATTGAGCCTAGGGAGATTAGAGTATCGGTCGA	1.75 log2 normalized intensity
CTATAGTTATCTCTGCTGATAGCATAAAGCGCCTAGGGAGATTAGAGTATCGGTCGA	0.212 log2 normalized intensity
TCTCGCTGCTTCGGCCTTTGACCTCGTGATGCCTAGGGAGATTAGAGTATCGGTCGA	7.09 log2 normalized intensity
CAGTGGGAGACAGGCATTAACCCTTTAGTGGCCTAGGGAGATTAGAGTATCGGTCGA	0.965 log2 normalized intensity
ATGAAGCAAGAGTCCAAATTCCTAGCCCTCGCCTAGGGAGATTAGAGTATCGGTCGA	2.14 log2 normalized intensity
GCCACCCATCAGTGGACTTTGACCTTGTTTGCCTAGGGAGATTAGAGTATCGGTCGA	10.8 log2 normalized intensity
CACACTGCAGCAAAACTTTAGGACTTTGAAGCCTAGGGAGATTAGAGTATCGGTCGA	4.12 log2 normalized intensity
TTCCAGGCTTGTACCTTGACCTTCTCTGTTGCCTAGGGAGATTAGAGTATCGGTCGA	6.19 log2 normalized intensity
CATGAAGCTTCCCCTTTAACCAATATTAGCGCCTAGGGAGATTAGAGTATCGGTCGA	0.107 log2 normalized intensity
CCCCAAAAACTTGGACTCTATAGCCTATGCGCCTAGGGAGATTAGAGTATCGGTCGA	2.66 log2 normalized intensity
CTTGGCACTTAGCACAAGTGACTATTCTGGGCCTAGGGAGATTAGAGTATCGGTCGA	0.0244 log2 normalized intensity
ACTTTGACCTTGGCACTGAAGAATGTCTAAGCCTAGGGAGATTAGAGTATCGGTCGA	2.09 log2 normalized intensity
AGTGTGTAAGTATGCTCACTGACCTCTGCCGCCTAGGGAGATTAGAGTATCGGTCGA	3.94 log2 normalized intensity
GTGAGTGGACTTTGGTCCTGGTCAGACTTGGCCTAGGGAGATTAGAGTATCGGTCGA	6.78 log2 normalized intensity
AATCAACCTTTGATCGTTTGCATGCAGGGCGCCTAGGGAGATTAGAGTATCGGTCGA	3.98 log2 normalized intensity
AAGACAGGGGCTATTTCTGACCTTTGCACCGCCTAGGGAGATTAGAGTATCGGTCGA	10.2 log2 normalized intensity
CCTGAGGTGTGAGAGGGCAAAGGTCACAGCGCCTAGGGAGATTAGAGTATCGGTCGA	8.73 log2 normalized intensity

Sequence	binding signal
ATTATGGTAGGCAGCCTCTGAGATGGACTCGCCTAGGGAGATTAGAGTATCGGTCGA	3.96 log2 normalized intensity
ACAAAGAAATGTAACCTTTGGCCAATTGCAGCCTAGGGAGATTAGAGTATCGGTCGA	5.13 log2 normalized intensity
GCCATCTGGTGGACTTTGCTCTGCTCATTTGCCTAGGGAGATTAGAGTATCGGTCGA	7.25 log2 normalized intensity
GACTCATCTCCAAACGAGACTTTGGACTTTGCCTAGGGAGATTAGAGTATCGGTCGA	9.58 log2 normalized intensity
GGTTGGCACGCTTAGGGAACAAAGGTCAGTGCCTAGGGAGATTAGAGTATCGGTCGA	7.22 log2 normalized intensity
AAAAGTGACCTTTGCTCCAGTTCCCAATAAGCCTAGGGAGATTAGAGTATCGGTCGA	7.02 log2 normalized intensity
TTTAGGCAGTTTTTGATCAAGGAGGACTTTGCCTAGGGAGATTAGAGTATCGGTCGA	4.55 log2 normalized intensity
GTCAAAAGGTGTATGTGGACTTTCAACTGCGCCTAGGGAGATTAGAGTATCGGTCGA	6.13 log2 normalized intensity
GACATAACACAGGTGACCTTTGCTCCGGTTGCCTAGGGAGATTAGAGTATCGGTCGA	7.92 log2 normalized intensity
TTATCAGGACTTTGTGATTACATTGAGTCCGCCTAGGGAGATTAGAGTATCGGTCGA	1.97 log2 normalized intensity
ACTTTGGACTTGGGACTTTCGAGTTAATGCGCCTAGGGAGATTAGAGTATCGGTCGA	4.67 log2 normalized intensity
ACCTTTGACCTGGTACTATGACCTTTCACCGCCTAGGGAGATTAGAGTATCGGTCGA	7.83 log2 normalized intensity
GGGTCATGGAGCTGGAGGGCAAAGGTCAGAGCCTAGGGAGATTAGAGTATCGGTCGA	8.54 log2 normalized intensity
TGGCCAAAGTTCAGTAAATCTTAGAGAACAGCCTAGGGAGATTAGAGTATCGGTCGA	2.27 log2 normalized intensity
CATCGGACTTTGATCTGCCACATACCTTTAGCCTAGGGAGATTAGAGTATCGGTCGA	5.04 log2 normalized intensity
ATTGGGTCCACACATTCCTAGACCTTTGACGCCTAGGGAGATTAGAGTATCGGTCGA	3.87 log2 normalized intensity
GTGTCATTGTTATTTACGGTGGGCACCTCAGCCTAGGGAGATTAGAGTATCGGTCGA	0.235 log2 normalized intensity
CGCTCTGAGTGACCTTTCACCCGCGCCCAGGCCTAGGGAGATTAGAGTATCGGTCGA	6.45 log2 normalized intensity
AGTATTACCATGTCCTGTGATTAAGGTCAAGCCTAGGGAGATTAGAGTATCGGTCGA	2.96 log2 normalized intensity
